G9a inh: G9a (human) methyltransferase inhibition | Potency, µM (titrated, usually from 102 µM), usual class: inhibitors | AID 504332 | Q96KQ7 | G9a H3K9 monomethylation, AlphaScreen, 2 h | 350,000 tested, 8.8% active; note: nearly all actives have a fitted effect of over 75% in size
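G9a (20 nM) preincubated 15 min RT with compounds, then 500 nM biotinylated H3K9 peptide and 20 uM SAM added; 2 h RT reaction. Monomethyl-H3K9 product detected by AlphaScreen with anti-H3K9me1 antibody, streptavidin donor and anti-rabbit IgG acceptor beads.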
HP1b chromo inh: HP1-beta chromodomain-methylated histone interaction inhibition. P83916. AlphaScreen HP1-beta / biotin-H3K9me3 peptide binding. Potency, µM (doses to about 114 µM), actives largely listed as inhibitors. 390,000 tested, 0.56% active; note: nearly all actives have a fitted effect of over 70% in size
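Compound inhibition of the preformed complex between 50 nM HP1-beta and 50 nM biotinylated H3K9me3 peptide was read by AlphaScreen. Buffer was PBS pH 7.4 with 0.01% Tween-20. Incubations ran 30 min at room temperature, with 10 ug/mL donor/acceptor beads.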
BAZ2B block: BAZ2B (human) inhibition. Q9UIF8. AlphaScreen BAZ2B-H3K14Ac peptide displacement. Potency, µM (titrated, usually from 114 µM), actives largely listed as inhibitors. 360,000 tested, 4.4% active. AID 504333; note: nearly all actives have a fitted effect of over 60% in size
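AlphaScreen displacement of biotin-H3(5-23)K14Ac peptide (50 nM final) from BAZ2B (50 nM final) in PBS pH 7.4, 0.01% Tween-20; complex preformed 30 min RT, then compounds (top 110 uM) 30 min RT, beads 20 min dark.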
PLK1 PBD inh: inhibitors of human PLK1 polo-box domain binding; P53350; Potency, µM, most hits filed as inhibitors; Plk1 PBD binding of FITC phosphopeptide, fluorescence polarization; 360,000 tested, 2.8% active; AID 720504; note: series mostly up to about 57 µM; nearly all actives have a fitted effect of over 65% in size
Target sequence (P53350 whole entry, looked up, the tested form may be a part): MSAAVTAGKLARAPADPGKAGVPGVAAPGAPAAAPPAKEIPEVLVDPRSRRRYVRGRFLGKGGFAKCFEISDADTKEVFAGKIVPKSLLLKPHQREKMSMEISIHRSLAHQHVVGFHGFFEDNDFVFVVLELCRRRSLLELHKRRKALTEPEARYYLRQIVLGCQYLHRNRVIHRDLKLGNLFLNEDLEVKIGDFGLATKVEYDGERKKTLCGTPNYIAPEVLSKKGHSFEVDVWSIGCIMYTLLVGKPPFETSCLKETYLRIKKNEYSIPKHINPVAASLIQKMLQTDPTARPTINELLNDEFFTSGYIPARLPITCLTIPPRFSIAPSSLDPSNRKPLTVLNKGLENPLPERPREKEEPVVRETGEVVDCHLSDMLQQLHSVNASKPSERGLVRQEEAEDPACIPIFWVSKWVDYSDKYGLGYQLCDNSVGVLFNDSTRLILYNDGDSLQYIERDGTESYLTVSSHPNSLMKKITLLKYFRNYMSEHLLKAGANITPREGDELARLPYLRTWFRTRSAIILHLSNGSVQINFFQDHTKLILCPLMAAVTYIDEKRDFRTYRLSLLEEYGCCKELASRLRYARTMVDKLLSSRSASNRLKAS
JMJD2A Tudor: inhibitors of human JMJD2A Tudor domain; O75164; AlphaScreen JMJD2A-Tudor / H3K4me3 peptide binding; Potency, µM (titrated, usually from 114 µM), actives largely listed as inhibitors; 390,000 tested, 4.4% active; note: nearly all actives have a fitted effect of over 50% in size
Sfp inh: blocks B. subtilis Sfp PPTase activity. Biochemical Sfp PPTase activity, qHTS. 310,000 tested, 3.5% active. AID 1490. Potency, µM, usual class: inhibitors;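 note: the enzyme is Sfp with the accession as filed and its product quenches rhodamine fluorescence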
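Fluorescence-quenching assay with 15 nM Sfp, 5 uM rhodamine-CoA and 12.5 uM BHQ-2-labelled ybbR peptide in pH 7.6 Hepes/MgCl2 buffer. Enzyme was pre-incubated with compound for 15 min at room temperature. Rate was taken from the 30-min fluorescence change (525/598 nm).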
Hits are given with their value; i = inactive; ? = inconclusive; nt = not tested or not shown; [ ] = another dose, or the depositor's remark. A selection: hits, their analogues and other compounds. The true share with any hit is near 12%. Calls come from the whole dose curve; as a rule, active = well fitted curve in the direction sought with a large enough effect; inconclusive = small, poorly fitted or top-dose-only effect, or another doubt; inactive = no such curve, though single readings can be large; an effect the other way counts as inactive or inconclusive.

SMILES | G9a inh | HP1b chromo inh | BAZ2B block | PLK1 PBD inh | JMJD2A Tudor | Sfp inh
CC(C)OC(=S)N/C(=N\S(=O)(=O)c1ccccc1)c1ccccc1 | 11µM | i | i | ? | i | 14µM
Cc1cccc(NC(=O)CNC(=O)COc2cccnc2[N+](=O)[O-])c1C | i[2.33 µM] | i | i | i | i | nt
Cc1sc2nc(CN3CCOCC3)nc(N3CCC(C(N)=O)CC3)c2c1C | i | i | i | i | i | i
CCN(Cc1ccccc1)S(=O)(=O)c1ccc(C(=O)N(CCCN(C)C)c2nc3cc4c(cc3s2)OCCO4)cc1 | 39.8µM | ? | 35.5µM | i | 44.7µM | nt
Cc1ccc(S(=O)(=O)NC(=O)Nc2ncc3c(n2)CC(c2ccco2)CC3=O)cc1 (stereo unspecified) | 18µM | i | i | i | i | i
Cc1occc1C(=O)N1CCN(C(c2ccccc2)c2ccccc2)CC1 | 40µM | i | ? | i | ? | i
Cc1ccc(NC(=O)CSCC(=O)Nc2cc(S(=O)(=O)N3CCOCC3)ccc2OC(C)C)cc1 | nt | i | nt | i | i | nt
O=C(CSc1ccc(-c2ccncc2)nn1)c1ccccc1 | 25µM | i | i | i | i | i
CCN(CC)Cc1oc(-c2ccccc2)cc1C(=O)O | nt | i | i | ? | 56µM | i
COc1cc(-c2cc(C(=O)Nc3ccc(O)cc3)c3ccccc3n2)cc(OC)c1OC | 14µM | i | i | 27µM | i[11.4 µM] | 22µM
COC(=O)Cc1[nH]c(=S)[nH]c1C(=O)OC | nt | i | i | i | 3.2µM | 56µM
Cc1cccc2nc(-c3ccc(N(C)C)cc3)c(Nc3ccc4c(c3)OCO4)n12 | 2.2µM | i | nt | nt | i | nt
CCC(CO)Oc1cc(NCc2ccccc2Cl)c2ncn(C(C)C)c2c1 (stereo unspecified) | i[2.33 µM] | i | ? | i | 50.1µM | nt
Cc1c(C(=O)N2CCN(c3ccccc3)CC2)sc2nc3n(c(=O)c12)CCC3 | i | i | i | i | i | i
COc1ccc(CCNCCN2CCOCC2)cc1 | 3.5µM | ? | 25µM | i | 20µM | ?
COc1cc(-c2nc3ccccn3c2N)ccc1O | 50.1µM | i | i | i | i | i
CCn1c(SCC(=O)NC2CC2)nnc1-c1cccc(OC)c1 | nt | i | i | i | i | i
COc1cc2cc(C(=O)O)[nH]c2c(OC)c1OC | i | i | ? | i | i | i
Cc1cc(N=Cc2c(O)ccc3ccccc23)no1 | 1.1µM | i | i | 5.3µM | 28µM | i
CCC(=O)Nc1ncc2c(n1)CC(c1ccco1)CC2=O (stereo unspecified) | i | i | i | i | i | i
Cc1ccc(NS(=O)(=O)c2ccc3[nH]c4c(c3c2)CCCCC4)cc1 | 14.1µM | i | i | nt | ? | nt
CCOc1ccc(Nc2ncnc3c2c(-c2ccccc2)cn3-c2cccc(C)c2)cc1 | i | i | ? | nt | i | nt
CCOC(=O)c1sc(NC(=O)/C=C/c2cnn(CC)c2C)c(C(=O)OCC)c1C | ? | i | i | 13µM | i | 25µM
NC(=O)N1CCC2(CC1)NC(=O)N(c1ccccc1)N2 | 7.9µM | i | i | i | i | i
CC1CCCC/C1=N\Nc1ccc(S(N)(=O)=O)cc1[N+](=O)[O-] (stereo unspecified) | i | ? | ? | i | ? | i
SMILES | G9a inh | HP1b chromo inh | BAZ2B block | PLK1 PBD inh | JMJD2A Tudor | Sfp inh
CC(=O)c1cccc(NC(=O)c2sc3nc4n(c(=O)c3c2C)CCCC4)c1 | i | i | i | 23.8µM | ? | i
CCN1CCN(c2ccc(S(=O)(=O)N3CCCCC3)cc2NC(=O)c2ccc(C)c(C)c2)CC1 | nt | i | nt | i | ? | nt
CCC(=O)N[C@@H]1Cc2ccccc2[C@@H](c2ccccc2)C1 | nt | nt | nt | nt | nt | i
C=CCn1c(=O)c2ccccc2n2c(SCc3nc4ccccc4s3)nnc12 | 13µM | i | i | i | i | i
Cc1sc(NC(=S)NC(=O)c2ccco2)c(C#N)c1C | 35.5µM | i | i | ? | i | 39.8µM
CCN1CCCc2cc(CN(CCN3CCOCC3)C(=S)Nc3cccc(C)c3)ccc21 | ? | ? | 8.91µM | i | 11.2µM | i
CC(=O)N[C@@H](CC(=O)O)C(=O)N[C@@H](CCC(=O)O)C(=O)O | i[21.5 µM] | nt | nt | nt | nt | ?
CC1CC(C)CN(C(=O)c2nn(C)c3c2CSc2ccccc2-3)C1 (stereo unspecified) | nt | i | i | i | i | i
